Among the data in PubChem BioAssay are composite z-score and z-score values, retold here.

The source made the active and inactive calls.

Assay [1] can be described thus: binders of probe aFSTL3 on microarray, primary screen, stem cell growth factor project, biochemical, small-molecule microarray, fluorescence 635/667 (AID 1064).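 Further: measures binding of the biotinylated anti-FSTL3 antibody to printed compounds.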 The note with it: higher = more signal.
The nature of assay [2]: binders from COS7 lysate, DM2A8 probe, primary screen, torsin A project, cell lysate, small-molecule microarray, fluorescence 635/667 (AID 1065). The note with it: higher = more signal, COS7 lysate expressing mutant human TOR1A.
A short description of assay [3]: binders of probe aFGF2 on microarray, primary screen, stem cell growth factor project, biochemical, small-molecule microarray, fluorescence 635/667 (AID 1067).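 Further: measures binding of biotinylated aFGF2 protein to printed compounds on slides; z-score merges feature fluorescence and signal-to-noise across triplicate slides.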 The settings on record: higher = more signal.
Assay [4] can be described thus: binders of probe aFGF10 on microarray, primary screen, stem cell growth factor project, biochemical, small-molecule microarray, fluorescence 635/667 (AID 1071).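 Further: score merges 667 nm spot intensity and signal to noise from triplicate slides.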 The settings on record: higher = more signal.
In assay [5] the target is Neurogenic locus notch homolog protein 2 (Homo sapiens) (UniProt Q04721). Kind of assay: Notch2 binders on small-molecule microarrays, primary screen, biochemical, small-molecule microarray, 635 nm fluorescence, stem cell growth factors (AID 1073). The note with it: Notch2 binding, higher = more signal.
Neurogenic locus notch homolog protein 2 (Homo sapiens), sequence (Q04721 whole entry, looked up, canonical isoform): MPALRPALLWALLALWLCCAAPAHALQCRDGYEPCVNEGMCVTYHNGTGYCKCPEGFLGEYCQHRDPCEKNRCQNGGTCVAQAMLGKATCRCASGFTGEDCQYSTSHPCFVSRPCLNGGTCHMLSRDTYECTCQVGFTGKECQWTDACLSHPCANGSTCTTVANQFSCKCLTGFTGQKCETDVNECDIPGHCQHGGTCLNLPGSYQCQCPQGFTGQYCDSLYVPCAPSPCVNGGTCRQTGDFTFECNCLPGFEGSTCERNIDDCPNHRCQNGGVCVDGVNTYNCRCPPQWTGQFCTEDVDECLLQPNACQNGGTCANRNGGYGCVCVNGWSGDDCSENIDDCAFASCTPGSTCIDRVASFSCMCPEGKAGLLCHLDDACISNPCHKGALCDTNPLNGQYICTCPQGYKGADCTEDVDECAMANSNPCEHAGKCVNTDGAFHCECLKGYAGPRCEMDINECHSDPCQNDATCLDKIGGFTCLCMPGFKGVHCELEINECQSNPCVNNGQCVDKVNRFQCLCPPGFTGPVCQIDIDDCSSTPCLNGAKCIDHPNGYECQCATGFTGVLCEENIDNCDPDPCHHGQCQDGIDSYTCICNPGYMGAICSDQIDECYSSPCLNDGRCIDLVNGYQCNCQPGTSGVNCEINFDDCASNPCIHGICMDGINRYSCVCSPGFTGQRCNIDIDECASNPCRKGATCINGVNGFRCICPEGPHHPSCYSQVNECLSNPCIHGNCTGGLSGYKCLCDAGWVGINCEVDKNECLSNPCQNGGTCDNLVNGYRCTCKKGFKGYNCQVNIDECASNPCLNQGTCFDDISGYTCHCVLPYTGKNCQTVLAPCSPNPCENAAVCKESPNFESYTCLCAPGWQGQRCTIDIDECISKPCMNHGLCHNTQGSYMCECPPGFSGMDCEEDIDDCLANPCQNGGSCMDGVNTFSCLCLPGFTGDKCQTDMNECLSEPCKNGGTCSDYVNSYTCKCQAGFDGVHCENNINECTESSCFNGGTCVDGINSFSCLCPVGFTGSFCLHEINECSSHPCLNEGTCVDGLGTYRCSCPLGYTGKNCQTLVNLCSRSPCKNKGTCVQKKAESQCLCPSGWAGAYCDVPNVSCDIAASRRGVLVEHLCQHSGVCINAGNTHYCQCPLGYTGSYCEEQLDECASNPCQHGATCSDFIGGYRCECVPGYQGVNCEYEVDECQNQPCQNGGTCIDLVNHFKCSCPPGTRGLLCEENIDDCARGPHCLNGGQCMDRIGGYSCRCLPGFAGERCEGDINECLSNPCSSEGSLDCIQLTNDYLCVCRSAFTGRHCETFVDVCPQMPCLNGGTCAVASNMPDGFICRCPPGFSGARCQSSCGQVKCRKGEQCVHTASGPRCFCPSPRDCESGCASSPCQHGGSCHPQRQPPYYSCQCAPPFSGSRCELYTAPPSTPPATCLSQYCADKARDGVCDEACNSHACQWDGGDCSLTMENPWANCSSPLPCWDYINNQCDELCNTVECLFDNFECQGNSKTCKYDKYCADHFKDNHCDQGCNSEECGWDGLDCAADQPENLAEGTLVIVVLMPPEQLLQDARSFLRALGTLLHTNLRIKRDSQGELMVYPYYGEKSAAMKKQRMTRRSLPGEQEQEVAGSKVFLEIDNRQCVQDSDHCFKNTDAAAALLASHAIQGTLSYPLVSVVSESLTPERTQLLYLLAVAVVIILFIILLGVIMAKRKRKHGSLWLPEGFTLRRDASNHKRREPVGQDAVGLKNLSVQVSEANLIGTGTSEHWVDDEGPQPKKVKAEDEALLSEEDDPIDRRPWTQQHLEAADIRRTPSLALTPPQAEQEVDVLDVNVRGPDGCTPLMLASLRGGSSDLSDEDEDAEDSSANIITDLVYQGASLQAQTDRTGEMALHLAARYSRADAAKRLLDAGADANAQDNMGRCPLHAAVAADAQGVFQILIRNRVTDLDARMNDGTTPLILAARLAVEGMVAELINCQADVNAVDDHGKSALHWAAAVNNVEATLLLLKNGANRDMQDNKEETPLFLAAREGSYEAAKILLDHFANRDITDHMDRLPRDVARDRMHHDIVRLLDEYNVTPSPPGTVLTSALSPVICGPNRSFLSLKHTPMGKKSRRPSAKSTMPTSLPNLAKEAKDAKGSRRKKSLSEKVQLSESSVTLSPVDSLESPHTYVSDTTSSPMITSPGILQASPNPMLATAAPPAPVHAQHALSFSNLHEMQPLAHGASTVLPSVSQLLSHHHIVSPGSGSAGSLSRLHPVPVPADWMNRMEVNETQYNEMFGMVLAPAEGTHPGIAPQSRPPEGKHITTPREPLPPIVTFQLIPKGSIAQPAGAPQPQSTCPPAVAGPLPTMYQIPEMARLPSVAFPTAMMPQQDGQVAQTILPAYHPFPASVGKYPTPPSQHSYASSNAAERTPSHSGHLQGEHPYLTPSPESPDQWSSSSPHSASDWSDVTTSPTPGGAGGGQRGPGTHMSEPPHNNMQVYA
Assay [6] concerns the target Pro-neuregulin-1, membrane-bound isoform (Homo sapiens) (UniProt Q02297). Kind of assay: NRG1 binders on small-molecule microarrays, primary screen, psychiatric disease protein project, biochemical, small-molecule microarray, fluorescence 635/667 (AID 1075).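 Further: score combines 667 nm spot fluorescence with signal to noise.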 The note with it: NRG1 binding, 635 nm fluorescence, higher = more signal.
Assay [7] deals with Neuregulin-1 EGF-like domain. Description: binders of neuregulin-1 EGF-like domain, primary screen, biochemical, small-molecule microarray, 635 nm fluorescence (AID 1081).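 Further: binding of the protein to compounds printed on small-molecule microarray slides.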 The note with it: small-molecule microarray binding, higher = more signal.
Assay [8] is described as follows: FRG1 promoter luciferase signal modulators, primary screen, FRG1 inhibition for FSHD, cell-based, C2C12 myotubes, firefly/Renilla luciferase, luminescence (AID 1084). The note with it: higher = more signal, called active from +8 up or from −8 down.
A short description of assay [9]: binders of probe aFST on microarray, primary screen, stem cell growth factor project, biochemical, small-molecule microarray, fluorescence 635/667 (AID 1086).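 Further: score merges 667 nm fluorescence with signal-to-noise of each printed compound spot.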 The settings on record: higher = more signal.
Assay [10] in a line: binders of probe aHhip on microarray, primary screen, stem cell growth factor project, biochemical, small-molecule microarray, fluorescence 635/667 (AID 1087).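 Further: score merges spot fluorescence at 667nm with spot signal to noise ratio.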 The settings on record: higher = more signal.
Assay [11] relates to PRMT1 (protein arginine N-methyltransferase 1). Description: PRMT1 binders on small-molecule microarrays, primary screen, biochemical, small-molecule microarray, 635 nm fluorescence (AID 1088).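 Further: binding of Prmt1 protein to compounds spotted on small-molecule microarray slides.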 The note with it: small-molecule microarray binding, higher = more signal.
Assay [12] in a line: yeast growth modulation, basal conditions, primary screen, YJM789 clinical isolate, OD600, 24 h (AID 1089).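 Further: growth of clinical yeast isolate S. cerevisiae YJM 789 seeded 1000 cells per well; test concentration not given here.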 The note with it: S. cerevisiae YJM789 growth, higher = more signal, called active from +8 up or from −8 down.
The nature of assay [13]: fission yeast growth modulation, primary screen, strain 972, OD600, 24 h, no modulator (AID 1090).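 Further: basal condition with compound alone and no growth modifier present; test concentration not given here.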 The note with it: S. pombe 972 growth, higher = more signal, called active from +8 up or from −8 down.
Assay [14] can be described thus: S. cerevisiae growth modulation with rapamycin, primary screen, strain BY4716, OD600, 96 h (AID 1091). Further: test concentration not given here. The note with it: higher = more signal, called active from +8 up or from −8 down.
For assay [15], the target named is Torsin-1A-interacting protein 2 (Homo sapiens) (UniProt Q8NFQ8). Description: LULL1 binders on small-molecule microarray, primary screen, cell lysate, human LULL1 lysate, 635/667 nm fluorescence (AID 1092).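 Further: probe is lysate of COS7 cells overexpressing human LULL1; score merges per-feature 667 nm fluorescence with signal-to-noise.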 The settings on record: hLULL1 lysate binding, 635 nm fluorescence, higher = more signal.
A short description of assay [16]: E. coli growth modulation, two-sided OD650, primary screen, E. coli filamentation project, strain DRC41, 24 h (AID 1093).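 Further: MC1000 strain lacking acrAB efflux and sulA so SOS filamentation is blocked; test concentration not given here.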 The settings on record: OD650, 24 h, higher = more signal, called active from +8 up or from −8 down.
A short description of assay [17]: small-molecule microarray binders of probe aLefty2, primary screen, biochemical, biotinylated probe, 635/667 nm fluorescence (AID 1094).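 Further: score merges spot fluorescence near 667 nm with spot signal-to-noise ratio.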 The note with it: higher = more signal.
Assay [18] has as its system Noggin (protein binding on small-molecule microarray). Description: Noggin binders on small-molecule microarray, primary screen, biochemical, 635/667 nm fluorescence (AID 1095).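 Further: score merges 667 nm feature fluorescence with signal to noise over triplicate slides.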 The note with it: 635 nm fluorescence, higher = more signal.
The target of assay [19] is Neurogenic locus notch homolog protein 3 (Homo sapiens) (UniProt Q9UM47). Description: NOTCH3 binders on small-molecule microarray, primary screen, biochemical, 635/667 nm fluorescence (AID 1096). The settings on record: NOTCH3 binding, 635 nm fluorescence, higher = more signal.
Neurogenic locus notch homolog protein 3 (Homo sapiens), sequence (Q9UM47 whole entry, looked up): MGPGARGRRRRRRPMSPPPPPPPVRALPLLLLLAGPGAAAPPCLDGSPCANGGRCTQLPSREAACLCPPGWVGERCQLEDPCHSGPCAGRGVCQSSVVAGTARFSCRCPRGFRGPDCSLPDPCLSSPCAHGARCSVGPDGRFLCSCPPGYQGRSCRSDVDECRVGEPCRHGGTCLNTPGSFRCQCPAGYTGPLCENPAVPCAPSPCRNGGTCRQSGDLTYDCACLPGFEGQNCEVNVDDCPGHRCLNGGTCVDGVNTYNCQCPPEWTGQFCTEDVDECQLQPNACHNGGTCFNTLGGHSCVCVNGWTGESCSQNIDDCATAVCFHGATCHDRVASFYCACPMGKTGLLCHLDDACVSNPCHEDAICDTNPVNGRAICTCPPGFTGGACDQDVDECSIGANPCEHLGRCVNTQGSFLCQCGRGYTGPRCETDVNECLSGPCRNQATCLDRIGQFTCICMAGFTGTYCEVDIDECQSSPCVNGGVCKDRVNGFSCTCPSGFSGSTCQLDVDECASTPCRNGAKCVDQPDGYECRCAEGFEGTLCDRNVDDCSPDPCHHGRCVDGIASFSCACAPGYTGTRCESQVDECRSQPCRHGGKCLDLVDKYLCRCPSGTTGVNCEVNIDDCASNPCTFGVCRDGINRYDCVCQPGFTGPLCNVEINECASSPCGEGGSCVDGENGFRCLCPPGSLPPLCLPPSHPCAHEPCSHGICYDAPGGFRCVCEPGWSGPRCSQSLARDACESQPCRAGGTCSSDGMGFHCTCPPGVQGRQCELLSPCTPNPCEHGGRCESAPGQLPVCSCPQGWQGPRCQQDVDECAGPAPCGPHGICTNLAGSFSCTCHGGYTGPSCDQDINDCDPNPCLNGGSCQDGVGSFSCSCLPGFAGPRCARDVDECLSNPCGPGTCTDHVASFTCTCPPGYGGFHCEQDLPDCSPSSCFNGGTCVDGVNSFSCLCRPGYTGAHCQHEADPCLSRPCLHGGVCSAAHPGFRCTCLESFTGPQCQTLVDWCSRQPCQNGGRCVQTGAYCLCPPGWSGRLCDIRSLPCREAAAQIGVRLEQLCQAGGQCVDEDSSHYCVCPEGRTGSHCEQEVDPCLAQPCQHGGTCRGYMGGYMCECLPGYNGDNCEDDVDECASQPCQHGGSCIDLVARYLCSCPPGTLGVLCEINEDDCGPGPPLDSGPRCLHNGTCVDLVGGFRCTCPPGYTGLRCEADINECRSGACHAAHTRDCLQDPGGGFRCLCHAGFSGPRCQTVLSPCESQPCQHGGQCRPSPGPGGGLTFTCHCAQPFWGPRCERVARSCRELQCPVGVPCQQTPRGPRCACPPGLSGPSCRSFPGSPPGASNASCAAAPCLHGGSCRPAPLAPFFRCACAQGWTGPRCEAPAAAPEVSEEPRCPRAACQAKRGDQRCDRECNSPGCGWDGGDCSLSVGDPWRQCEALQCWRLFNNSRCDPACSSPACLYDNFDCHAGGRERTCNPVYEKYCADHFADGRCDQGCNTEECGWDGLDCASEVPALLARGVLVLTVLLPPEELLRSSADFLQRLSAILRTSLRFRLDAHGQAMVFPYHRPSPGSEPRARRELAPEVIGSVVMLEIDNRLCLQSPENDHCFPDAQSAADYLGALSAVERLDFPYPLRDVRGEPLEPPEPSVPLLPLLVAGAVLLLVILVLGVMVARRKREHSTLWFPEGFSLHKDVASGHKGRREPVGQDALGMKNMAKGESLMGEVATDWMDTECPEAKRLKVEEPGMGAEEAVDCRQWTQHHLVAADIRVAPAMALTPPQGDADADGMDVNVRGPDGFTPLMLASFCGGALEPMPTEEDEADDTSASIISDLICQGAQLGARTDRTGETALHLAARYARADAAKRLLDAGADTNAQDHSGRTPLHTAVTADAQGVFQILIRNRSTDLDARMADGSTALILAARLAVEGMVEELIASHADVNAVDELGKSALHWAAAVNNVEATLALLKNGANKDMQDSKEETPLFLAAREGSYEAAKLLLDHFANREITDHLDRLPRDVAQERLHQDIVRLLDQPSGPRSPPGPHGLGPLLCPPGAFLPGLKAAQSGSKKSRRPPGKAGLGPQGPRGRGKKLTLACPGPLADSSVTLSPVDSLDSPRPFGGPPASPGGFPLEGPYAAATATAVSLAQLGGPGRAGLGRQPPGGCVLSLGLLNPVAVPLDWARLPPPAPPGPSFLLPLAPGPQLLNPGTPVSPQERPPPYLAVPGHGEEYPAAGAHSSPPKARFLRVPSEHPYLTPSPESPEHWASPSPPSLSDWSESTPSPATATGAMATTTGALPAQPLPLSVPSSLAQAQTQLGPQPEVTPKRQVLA
The nature of assay [20]: small-molecule microarray binders of probe aEGFR, primary screen, biochemical, biotinylated probe, 635/667 nm fluorescence (AID 1097).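 Further: probe is a biotinylated anti-EGFR antibody binding compounds printed on slides; score combines fluorescence near 667 nm and signal to noise of each spot.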 The note with it: higher = more signal.

For `CC(C)C[C@@H]1NC(=O)[C@@H]2C[C@H](C(=O)O)[C@H](c3cccc(OCCO)c3)N2C1=O`, the composite z-score in assay [1] is 0.73; in assay [2], 0.363; in assay [3], -0.0403; in assay [4], -0.276; in assay [5], -0.475; in assay [6], 0.402. Also, the composite z-score in assay [7] was 0.643; in [9], -0.235; in assay [10], -0.264; in assay [11], 0.64; in assay [15], 1.89; in assay [17], -0.173. The composite z-score in assay [18] is -0.0135; in assay [19], -0.155; in assay [20], -0.229. Also, the z-score in [8] was 1.29 (inactive); in [12], -0.19 (inactive); in assay [13], -0.734 (inactive); in assay [14], -0.56 (inactive); in assay [16], 1.06 (inactive).

As for `CC1(C)[C@@H]2CC(C(O)C3C=CC4C(=O)N(c5ccccc5)C(=O)C4N3Nc3ccc([N+](=O)[O-])cc3)=C[C@H]1C2` (stereo not given in full), the composite z-score in assay [1] was -0.204; in assay [2], 0.325; in assay [3], -0.0834; in assay [4] it was 0.873; in [5] it was 1.7; in [6], 1.88. The composite z-score is 1.2 in assay [7]; 0.352 in [9]; -0.0852 in assay [10]; 1.55 in assay [11]; 3.71 in assay [15]; 0.109 in assay [17]. The composite z-score in assay [18] amounted to 0.375; in [19], 1.03; in assay [20], 0.184. Moreover, the z-score was -1.08 (inactive) in assay [8]; -0.0209 (inactive) in assay [12]; 0.287 (inactive) in assay [13]; 2.09 (inactive) in assay [14]; -0.692 (inactive) in assay [16].

As to `COc1ccccc1CN1C(=O)c2ccccc2[C@@]2(Cc3ccccc3N(CC(C)C)C2=O)[C@@H]1c1ccc(CO)cc1`, the composite z-score in [1] is -0.211; in assay [2], -0.44; in [3], -0.0543; in assay [4] it was 0.134; in [5], -0.304; in [6], -0.0503. Further, the composite z-score is -0.738 in assay [7]; -0.595 in assay [9]; -0.0994 in assay [10]; 0.545 in [11]; -0.359 in assay [15]; -0.122 in [17]. In addition, the values for the composite z-score in assay [18], in [19] and in assay [20] were -0.19, -0.285 and -0.127, respectively. For the same compound, the z-score in assay [8] was -0.0845 (inactive); in assay [12], -0.928 (inactive); in assay [13], 0.189 (inactive); in assay [14] it was -1.03 (inactive); in assay [16], -0.0514 (inactive).

Take `COC(=O)[C@]1(CCC(=O)OC(C)(C)C)N=C(c2ccc(OCCCO)cc2)O[C@@H]1c1ccccc1CN=[N+]=[N-]`: the composite z-score in assay [1] was 0.995; in [2], -0.0569; in assay [3], -0.0073; in [4], 0.0301; in assay [5], 0.53; in assay [6], 0.971. Further, the composite z-score in assay [7] was 1.14; in assay [9], 0.773; in assay [10] it was -0.169; in [11], 1.52; in assay [15], 2.07; in assay [17] it was 0.271. The composite z-score in assay [18] is -0.146; in assay [19], 0.51; in [20], 0.124. The z-score is -3.06 (inactive) in [8]; 0.339 (inactive) in [12]; 0.419 (inactive) in assay [13]; 15.2 (active) in [14]; -0.511 (inactive) in [16].

For the compound `C=CCNC(=O)[C@@H]1[C@H]2C(=O)O[C@H](c3ccccc3)[C@H](c3ccccc3)N2[C@H](c2ccc(O)cc2)[C@@]12C(=O)N(C(=O)OCCOC)c1ccc(C#CCNC(N)=O)cc12`, the composite z-score in assay [1] worked out at 0.2; in assay [2] it was 0.383; in assay [3], 0.0793; in [4], 0.714; in assay [5] it was 0.211; in [6] it was 1.22. Besides, the composite z-score in assay [7] is 0.955; in [9], 1.15; in assay [10], -0.311; in assay [11], 1.03; in assay [15], 2.29; in assay [17], 0.261. For the same compound, the composite z-score in assay [18] is 1.12; in assay [19], 1.1; in assay [20], -0.0549. In addition, the z-score in assay [8] was -0.989 (inactive); in [12], -1.76 (inactive); in assay [13], 0.18 (inactive); in [14] it was 0.462 (inactive); in assay [16], -0.213 (inactive).
